Measurements taken from paper PMC11006913.
Changes are numbered by the printed parent chain.

What was measured:
Assay in all cases: PBM; 200 nM protein, PBS
Conditions in all cases: dsDNA, one strand shown
HOXB4 [1] = target: HOXB4 (Homo sapiens, UniProt P17483 148-234)
HOXB4 [2] = target: HOXB4 (Homo sapiens, UniProt P17483 148-234, V174I)
PAX4 [3] = target: T1, PAX4 (Homo sapiens, UniProt O43316 9-242, R200K)
T1 sequence: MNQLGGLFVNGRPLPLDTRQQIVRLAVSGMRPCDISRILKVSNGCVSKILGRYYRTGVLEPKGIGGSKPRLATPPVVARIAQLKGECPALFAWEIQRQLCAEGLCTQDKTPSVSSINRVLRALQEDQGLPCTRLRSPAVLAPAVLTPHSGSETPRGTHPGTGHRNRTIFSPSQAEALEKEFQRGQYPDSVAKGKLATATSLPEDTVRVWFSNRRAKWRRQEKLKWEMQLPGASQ

PAX4 [4] = target: T2, PAX4 (Homo sapiens, UniProt O43316 9-242)
T2 sequence: T1 sequence with K192R

PAX4 [5] = target: T3, PAX4 (Homo sapiens, UniProt O43316 9-242, R200Q)
T3 sequence: T1 sequence with K192Q

PAX4 [6] = target: T4, PAX4 (Homo sapiens, UniProt O43316 9-242, F177V)
T4 sequence: T1 sequence with F169V, K192R

PAX4 [7] = target: T5, PAX4 (Homo sapiens, UniProt O43316 9-242, F177Y)
T5 sequence: T1 sequence with F169Y, K192R

PAX4 [8] = target: T6, PAX4 (Homo sapiens, UniProt O43316 9-242, R227W)
T6 sequence: T1 sequence with K192R, R219W

HOXA4 = HOXA4 (Homo sapiens, UniProt Q00056 201-287, R217L)
HOXA2 [9] = target: HOXA2 (Homo sapiens, UniProt O43364 129-215, R185T)
HOXD13 [10] = target: HOXD13 (Homo sapiens, UniProt P35453 263-343, T313R)
HOXA2 [11] = target: HOXA2 (Homo sapiens, UniProt O43364 129-215, R185K)
HOXD13 [12] = target: HOXD13 (Homo sapiens, UniProt P35453 263-343)
HOXD13 [13] = target: HOXD13 (Homo sapiens, UniProt P35453 263-343, T313A)
HOXA2 [14] = target: HOXA2 (Homo sapiens, UniProt O43364 129-215, Y150S)
HOXA2 [15] = target: HOXA2 (Homo sapiens, UniProt O43364 129-215)
ALX4 [16] = target: ALX4 (Homo sapiens, UniProt Q9H161 200-286)
ALX4 [17] = target: ALX4 (Homo sapiens, UniProt Q9H161 200-286, Q225E)
PRRX1 [18] = target: PRRX1 (Homo sapiens, UniProt P54821 80-166, F113S)
NKX2-6 [19] = target: T7, NKX2-6 (Homo sapiens, UniProt A6NCS4 118-204)
T7 sequence: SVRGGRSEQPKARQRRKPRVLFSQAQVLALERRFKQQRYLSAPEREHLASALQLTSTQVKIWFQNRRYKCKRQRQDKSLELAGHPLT

NKX2-6 [20] = target: T8, NKX2-6 (Homo sapiens, UniProt A6NCS4 118-204, F151L)
T8 sequence: T7 sequence with F34L

PRRX1 [21] = target: PRRX1 (Homo sapiens, UniProt P54821 80-166)
ALX3 [22] = target: ALX3 (Homo sapiens, UniProt O95076 139-225, N203Q)
ALX3 [23] = target: ALX3 (Homo sapiens, UniProt O95076 139-225)
ALX3 [24] = target: ALX3 (Homo sapiens, UniProt O95076 139-225, L168Q)
ALX3 [25] = target: ALX3 (Homo sapiens, UniProt O95076 139-225, L168V)
ALX3 [26] = target: ALX3 (Homo sapiens, UniProt O95076 139-225, N203S)
PROP1 [27] = target: PROP1 (Homo sapiens, UniProt O75360 56-141)
PROP1 [28] = target: PROP1 (Homo sapiens, UniProt O75360 56-141, R99H)
PROP1 [29] = target: PROP1 (Homo sapiens, UniProt O75360 56-141, F88S)
PROP1 (Homo sapiens, UniProt O75360 56-141, F88S), sequence (O75360 56-141 F88S): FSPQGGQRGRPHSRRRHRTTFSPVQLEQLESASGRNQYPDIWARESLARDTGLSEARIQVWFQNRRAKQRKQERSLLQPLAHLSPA

PRRX1 (Homo sapiens, UniProt P54821 80-166), sequence (P54821 80-166): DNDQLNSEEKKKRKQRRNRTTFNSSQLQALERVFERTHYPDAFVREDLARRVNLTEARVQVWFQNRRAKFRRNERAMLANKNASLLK
PRRX1 (Homo sapiens, UniProt P54821 80-166, F113S), sequence (P54821 80-166 F113S): as the sequence (P54821 80-166) above, with F34S counted along it
HOXB4 (Homo sapiens, UniProt P17483 148-234, V174I), sequence (P17483 148-234 V174I): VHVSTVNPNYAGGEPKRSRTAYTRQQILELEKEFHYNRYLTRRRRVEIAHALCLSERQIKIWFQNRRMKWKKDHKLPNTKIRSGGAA
HOXB4 (Homo sapiens, UniProt P17483 148-234), sequence (P17483 148-234): as the sequence (P17483 148-234 V174I) above, with I27V counted along it
ALX4 (Homo sapiens, UniProt Q9H161 200-286), sequence (Q9H161 200-286): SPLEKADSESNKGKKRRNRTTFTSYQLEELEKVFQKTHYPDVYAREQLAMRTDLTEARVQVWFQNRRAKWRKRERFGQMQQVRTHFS
ALX4 (Homo sapiens, UniProt Q9H161 200-286, Q225E), sequence (Q9H161 200-286 Q225E): as the sequence (Q9H161 200-286) above, with Q26E counted along it
ALX3 (Homo sapiens, UniProt O95076 139-225), sequence (O95076 139-225): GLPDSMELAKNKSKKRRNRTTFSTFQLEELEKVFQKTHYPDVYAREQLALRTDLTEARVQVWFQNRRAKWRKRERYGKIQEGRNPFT
ALX3 (Homo sapiens, UniProt O95076 139-225, N203Q), sequence (O95076 139-225 N203Q): as the sequence (O95076 139-225) above, with N65Q counted along it
HOXA2 (Homo sapiens, UniProt O43364 129-215, R185T), sequence (O43364 129-215 R185T): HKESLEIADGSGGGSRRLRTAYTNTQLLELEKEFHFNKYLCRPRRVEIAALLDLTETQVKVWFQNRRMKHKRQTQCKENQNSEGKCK
PROP1 (Homo sapiens, UniProt O75360 56-141), sequence (O75360 56-141): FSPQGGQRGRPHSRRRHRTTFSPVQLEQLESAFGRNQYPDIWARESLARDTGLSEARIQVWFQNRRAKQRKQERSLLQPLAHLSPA
HOXD13 (Homo sapiens, UniProt P35453 263-343, T313R), sequence (P35453 263-343 T313R): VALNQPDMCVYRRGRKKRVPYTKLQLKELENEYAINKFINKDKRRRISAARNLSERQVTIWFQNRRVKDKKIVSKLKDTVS
HOXA2 (Homo sapiens, UniProt O43364 129-215, Y150S), sequence (O43364 129-215 Y150S): as the sequence (O43364 129-215 R185T) above, with Y22S, T57R counted along it
ALX3 (Homo sapiens, UniProt O95076 139-225, L168Q), sequence (O95076 139-225 L168Q): as the sequence (O95076 139-225) above, with L30Q counted along it
PROP1 (Homo sapiens, UniProt O75360 56-141, R99H), sequence (O75360 56-141 R99H): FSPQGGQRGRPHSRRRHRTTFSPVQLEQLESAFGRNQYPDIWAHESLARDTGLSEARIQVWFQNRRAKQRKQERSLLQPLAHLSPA
ALX3 (Homo sapiens, UniProt O95076 139-225, N203S), sequence (O95076 139-225 N203S): as the sequence (O95076 139-225) above, with N65S counted along it
ALX3 (Homo sapiens, UniProt O95076 139-225, L168V), sequence (O95076 139-225 L168V): as the sequence (O95076 139-225) above, with L30V counted along it
HOXA2 (Homo sapiens, UniProt O43364 129-215), sequence (O43364 129-215): as the sequence (O43364 129-215 R185T) above, with T57R counted along it
HOXA2 (Homo sapiens, UniProt O43364 129-215, R185K), sequence (O43364 129-215 R185K): as the sequence (O43364 129-215 R185T) above, with T57K counted along it
HOXD13 (Homo sapiens, UniProt P35453 263-343, T313A), sequence (P35453 263-343 T313A): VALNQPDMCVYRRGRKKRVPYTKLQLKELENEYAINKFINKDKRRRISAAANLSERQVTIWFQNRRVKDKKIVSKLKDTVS
HOXA4, sequence (Q00056 201-287 R217L): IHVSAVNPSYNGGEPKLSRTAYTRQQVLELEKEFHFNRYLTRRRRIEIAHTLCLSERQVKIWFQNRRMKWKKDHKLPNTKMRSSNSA
HOXD13 (Homo sapiens, UniProt P35453 263-343), sequence (P35453 263-343): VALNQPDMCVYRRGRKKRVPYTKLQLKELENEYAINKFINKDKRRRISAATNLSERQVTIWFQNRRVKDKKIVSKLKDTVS

GTTATAGA
binding signal (HOXB4 [1]): 9.85 upbm affinity estimate (log intensity, higher = more binding, comparable within an allelic series) | binding signal (HOXB4 [2]): 9.7 upbm affinity estimate (log intensity, higher = more binding, comparable within an allelic series)

AGAAATAA
binding signal (HOXB4 [1]): 10.1 upbm affinity estimate (log intensity, higher = more binding, comparable within an allelic series) | binding signal (HOXB4 [2]): 10.1 upbm affinity estimate (log intensity, higher = more binding, comparable within an allelic series)

CCTGCCCC
binding signal (HOXB4 [1]): 7.51 upbm affinity estimate (log intensity, higher = more binding, comparable within an allelic series) | binding signal (PAX4 [3]): 9.03 upbm affinity estimate (log intensity, higher = more binding, comparable within an allelic series) | binding signal (PAX4 [4]): 9.15 upbm affinity estimate (log intensity, higher = more binding, comparable within an allelic series) | binding signal (HOXB4 [2]): 7.65 upbm affinity estimate (log intensity, higher = more binding, comparable within an allelic series) | binding signal (PAX4 [5]): 9.01 upbm affinity estimate (log intensity, higher = more binding, comparable within an allelic series) | binding signal (PAX4 [6]): 9.07 upbm affinity estimate (log intensity, higher = more binding, comparable within an allelic series) | binding signal (PAX4 [7]): 9 upbm affinity estimate (log intensity, higher = more binding, comparable within an allelic series) | binding signal (PAX4 [8]): 9.13 upbm affinity estimate (log intensity, higher = more binding, comparable within an allelic series)

GAACATAA
binding signal (HOXB4 [1]): 10.5 upbm affinity estimate (log intensity, higher = more binding, comparable within an allelic series) | binding signal (HOXB4 [2]): 10.7 upbm affinity estimate (log intensity, higher = more binding, comparable within an allelic series)

AATGATTA
binding signal (HOXB4 [1]): 13.1 upbm affinity estimate (log intensity, higher = more binding, comparable within an allelic series) | binding signal (HOXA4): 12 upbm affinity estimate (log intensity, higher = more binding, comparable within an allelic series) | binding signal (HOXB4 [2]): 13.8 upbm affinity estimate (log intensity, higher = more binding, comparable within an allelic series)

CGGGGGGA
binding signal (HOXB4 [1]): 7.79 upbm affinity estimate (log intensity, higher = more binding, comparable within an allelic series) | binding signal (HOXA2 [9]): 7.04 upbm affinity estimate (log intensity, higher = more binding, comparable within an allelic series) | binding signal (HOXB4 [2]): 7.87 upbm affinity estimate (log intensity, higher = more binding, comparable within an allelic series) | binding signal (HOXD13 [10]): 8.99 upbm affinity estimate (log intensity, higher = more binding, comparable within an allelic series) | binding signal (HOXA2 [11]): 10.1 upbm affinity estimate (log intensity, higher = more binding, comparable within an allelic series) | binding signal (HOXD13 [12]): 9.17 upbm affinity estimate (log intensity, higher = more binding, comparable within an allelic series) | binding signal (HOXD13 [13]): 9.29 upbm affinity estimate (log intensity, higher = more binding, comparable within an allelic series) | binding signal (HOXA2 [14]): 10.3 upbm affinity estimate (log intensity, higher = more binding, comparable within an allelic series) | binding signal (HOXA2 [15]): 7.09 upbm affinity estimate (log intensity, higher = more binding, comparable within an allelic series)

CCGGTGAG
binding signal (HOXB4 [1]): 7.55 upbm affinity estimate (log intensity, higher = more binding, comparable within an allelic series) | binding signal (HOXB4 [2]): 7.62 upbm affinity estimate (log intensity, higher = more binding, comparable within an allelic series)

ATAAGCGC
binding signal (HOXB4 [1]): 9.9 upbm affinity estimate (log intensity, higher = more binding, comparable within an allelic series) | binding signal (HOXB4 [2]): 10 upbm affinity estimate (log intensity, higher = more binding, comparable within an allelic series)

CCAGCTCG
binding signal (HOXB4 [1]): 7.72 upbm affinity estimate (log intensity, higher = more binding, comparable within an allelic series) | binding signal (ALX4 [16]): 8.09 upbm affinity estimate (log intensity, higher = more binding, comparable within an allelic series) | binding signal (ALX4 [17]): 8.29 upbm affinity estimate (log intensity, higher = more binding, comparable within an allelic series) | binding signal (HOXB4 [2]): 7.66 upbm affinity estimate (log intensity, higher = more binding, comparable within an allelic series)

ACTATATG
binding signal (HOXB4 [1]): 9.48 upbm affinity estimate (log intensity, higher = more binding, comparable within an allelic series) | binding signal (HOXB4 [2]): 9.35 upbm affinity estimate (log intensity, higher = more binding, comparable within an allelic series)

CCTGTGGA
binding signal (HOXB4 [1]): 7.33 upbm affinity estimate (log intensity, higher = more binding, comparable within an allelic series) | binding signal (ALX4 [16]): 8.17 upbm affinity estimate (log intensity, higher = more binding, comparable within an allelic series) | binding signal (ALX4 [17]): 8.04 upbm affinity estimate (log intensity, higher = more binding, comparable within an allelic series) | binding signal (HOXB4 [2]): 7.56 upbm affinity estimate (log intensity, higher = more binding, comparable within an allelic series)

CAGGCACG
binding signal (HOXB4 [1]): 7.26 upbm affinity estimate (log intensity, higher = more binding, comparable within an allelic series) | binding signal (PRRX1 [18]): 9.38 upbm affinity estimate (log intensity, higher = more binding, comparable within an allelic series) | binding signal (HOXB4 [2]): 7.43 upbm affinity estimate (log intensity, higher = more binding, comparable within an allelic series) | binding signal (NKX2-6 [19]): 9.31 upbm affinity estimate (log intensity, higher = more binding, comparable within an allelic series) | binding signal (NKX2-6 [20]): 9.26 upbm affinity estimate (log intensity, higher = more binding, comparable within an allelic series) | binding signal (PRRX1 [21]): 9.24 upbm affinity estimate (log intensity, higher = more binding, comparable within an allelic series)

CTATTTGA
binding signal (HOXB4 [1]): 9.99 upbm affinity estimate (log intensity, higher = more binding, comparable within an allelic series) | binding signal (HOXB4 [2]): 9.85 upbm affinity estimate (log intensity, higher = more binding, comparable within an allelic series)

CCCCCGTA
binding signal (HOXB4 [1]): 7.91 upbm affinity estimate (log intensity, higher = more binding, comparable within an allelic series) | binding signal (PRRX1 [18]): 9 upbm affinity estimate (log intensity, higher = more binding, comparable within an allelic series) | binding signal (HOXB4 [2]): 7.84 upbm affinity estimate (log intensity, higher = more binding, comparable within an allelic series) | binding signal (ALX3 [22]): 7.68 upbm affinity estimate (log intensity, higher = more binding, comparable within an allelic series) | binding signal (ALX3 [23]): 7.71 upbm affinity estimate (log intensity, higher = more binding, comparable within an allelic series) | binding signal (ALX3 [24]): 7.65 upbm affinity estimate (log intensity, higher = more binding, comparable within an allelic series) | binding signal (ALX3 [25]): 7.65 upbm affinity estimate (log intensity, higher = more binding, comparable within an allelic series) | binding signal (ALX3 [26]): 7.65 upbm affinity estimate (log intensity, higher = more binding, comparable within an allelic series) | binding signal (PRRX1 [21]): 9.39 upbm affinity estimate (log intensity, higher = more binding, comparable within an allelic series)

AACCCCCC
binding signal (HOXB4 [1]): 7.54 upbm affinity estimate (log intensity, higher = more binding, comparable within an allelic series) | binding signal (HOXB4 [2]): 7.42 upbm affinity estimate (log intensity, higher = more binding, comparable within an allelic series)

AAAATTAC
binding signal (HOXB4 [1]): 11.3 upbm affinity estimate (log intensity, higher = more binding, comparable within an allelic series) | binding signal (HOXB4 [2]): 11.7 upbm affinity estimate (log intensity, higher = more binding, comparable within an allelic series)

CAGCGGAC
binding signal (HOXB4 [1]): 7.6 upbm affinity estimate (log intensity, higher = more binding, comparable within an allelic series) | binding signal (HOXB4 [2]): 7.43 upbm affinity estimate (log intensity, higher = more binding, comparable within an allelic series)

CCAACGGA
binding signal (HOXB4 [1]): 7.78 upbm affinity estimate (log intensity, higher = more binding, comparable within an allelic series) | binding signal (PRRX1 [18]): 9.38 upbm affinity estimate (log intensity, higher = more binding, comparable within an allelic series) | binding signal (HOXB4 [2]): 7.67 upbm affinity estimate (log intensity, higher = more binding, comparable within an allelic series) | binding signal (PROP1 [27]): 6.62 upbm affinity estimate (log intensity, higher = more binding, comparable within an allelic series) | binding signal (PROP1 [28]): 6.69 upbm affinity estimate (log intensity, higher = more binding, comparable within an allelic series) | binding signal (PROP1 [29]): 6.66 upbm affinity estimate (log intensity, higher = more binding, comparable within an allelic series) | binding signal (PRRX1 [21]): 9.16 upbm affinity estimate (log intensity, higher = more binding, comparable within an allelic series)
